Screens deposited in PubChem BioAssay by several laboratories.
Compounds with a hit are over-represented: about 4.2% of the library has one in this group of screens.
CCHF vOTU inh: CCHFV vOTU protease inhibitors, primary screen, biochemical, Pep-AMC substrate, fluorescence. inhibition, % at 11.5 µM. Crimean-Congo hemorrhagic fever virus L polyprotein viral ovarian tumor (vOTU) protease …. 370,000 tested, 0.55% active. AID 651958, 2012; note: 0% = vehicle wells with enzyme and 100% = no enzyme wells
GDH-TPI counter-1: GDH-TPI coupling enzyme inhibitors, primary screen, artefact control for M. tuberculosis FBA inhibitor project, biochemical, absorbance, full deck | AID 588335, 2011 | GDH-TPI coupled enzyme counterscreen, NADH absorbance | inhibition, % at 4.8 µM | 360,000 tested, 1.2% active;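 note: 0% = DMSO wells and 100% = wells lacking the enzyme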
Mtb betalactam: beta-lactam sensitization of Mtb H37Rv, H37Rv. inhibition, % at 25 µM. 330,000 tested, 0.27% active. M. tuberculosis H37Rv growth with meropenem, percent inhibition; call rule not given here;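 note: growth measured after seven days incubation then overnight dye step; 0% = bacteria only wells and 100% = bacteria with antibiotic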
FBA Mtb inh: Mtb FBA enzyme inhibitors, primary screen, biochemical, fluorescence, strain H37Rv; Fructose-bisphosphate aldolase (Mycobacterium tuberculosis (strain ATCC 25618 / H37Rv)), …; purified M. tuberculosis FBA, fluorescence read-out; inhibition, % at 1 µM; 360,000 tested, 2.3% active; AID 588726, 2011; in the data active = inhibition above about 27%;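 note: 0% = vehicle and 100% = reference inhibitor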
Target sequence (P9WQA3 whole entry, looked up): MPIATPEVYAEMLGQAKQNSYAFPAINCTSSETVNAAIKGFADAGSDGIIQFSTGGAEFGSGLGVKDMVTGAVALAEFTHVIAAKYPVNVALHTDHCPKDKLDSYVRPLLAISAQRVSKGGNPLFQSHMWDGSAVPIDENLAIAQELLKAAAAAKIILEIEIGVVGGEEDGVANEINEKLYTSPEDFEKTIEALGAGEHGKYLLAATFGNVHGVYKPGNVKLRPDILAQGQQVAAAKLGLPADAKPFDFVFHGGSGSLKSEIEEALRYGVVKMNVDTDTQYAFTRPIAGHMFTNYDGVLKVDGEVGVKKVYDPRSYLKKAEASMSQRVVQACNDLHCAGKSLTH
RecA intein inh: Mtb RecA intein splicing inhibitors, primary screen, biochemical, fluorescence, HTS; AID 2221, 2009; Protein RecA (Mycobacterium tuberculosis (strain ATCC 25618 / H37Rv)), P9WHJ3; inhibition, % (test concentration not listed); 290,000 tested, 0.75% active; cell-free RecA intein splicing; in the data active = inhibition above about 30%;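 note: 0% = vehicle wells and 100% = reference inhibitor control wells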
Mtb FBA inh conf: M. tuberculosis aldolase blockers, biochemical, fluorescence, strain H37Rv, confirmation. shares compounds with FBA Mtb inh. purified M. tuberculosis FBA, fluorescence read-out. 5,600 tested, 78% active. inhibition, % at 1 µM; in the data active = inhibition above about 27%;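 note: 0% = vehicle wells and 100% = reference inhibitor wells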
GDH-TPI counter-2: GDH-TPI coupling enzyme inhibitors, artefact control for M. tuberculosis FBA inhibitor project, biochemical, fluorescence, high throughput; shares compounds with FBA Mtb inh; GDH-TPI coupled enzyme counterscreen; inhibition, % at 1 µM; 5,600 tested, 81% active; in the data active = inhibition above about 10%
* = called active by the depositor; / = not tested or not shown; + = active, no number. Cut-off read from the data, not from the text of the source, unless noted: active = inhibition above about 30%; inactive = the rest.

SMILES | CCHF vOTU inh | GDH-TPI counter-1 | Mtb betalactam | FBA Mtb inh | RecA intein inh | Mtb FBA inh conf | GDH-TPI counter-2
NC(=O)c1ncn([C@@H]2O[C@H](C(=O)N[C@H](Cc3c[nH]c4ccccc34)C(=O)N3CCN(C(=O)N4CCCCC4)CC3)[C@@H](O)[C@H]2O)n1 | -3 | / | / | / | / | / | /
COc1ccc(CCn2c(N)c(C(=O)NCc3ccco3)c3nc4ccccc4nc32)cc1 | -86 | 17 | 5 | 85* | -303 | + | 198*
CCOC(=O)N1CCN(Cc2cc(=O)oc3ccc4ccccc4c23)CC1 | 2 | 22 | 17 | 5 | -5 | / | /
Nn1c(SCC(=O)Nc2nccs2)nnc1-c1cc(-c2ccccc2)n[nH]1 | 10 | / | / | / | / | / | /
Nc1ccccc1C(=O)NCc1ccc(Cl)cc1 | -31 | 11 | 7 | 49* | 5 | 161* | 139*
CN(C)c1ccc(N=Cc2ccco2)cc1 | / | 9 | 9 | -2 | / | / | /
NC(=O)CSC1=Nc2ccccc2C2=NC(c3ccccc3)C(=O)N12 (stereo unspecified) | -18 | 11 | -6 | 28* | -1 | 51* | 43*
NC(=O)C[C@H]1NC(=O)[C@H](CCC(=O)O)NC(=O)c2cc([N+](=O)[O-])cc(I)c2NCCC[C@@H](C(N)=O)NC1=O | 7 | 13 | -7 | -4 | 6 | / | /
CNC(=O)c1[nH]cnc1C(=O)Nc1cccc(OC)c1 | 10 | 8 | 63 | 71* | 2 | + | 199*
CC(=O)Nc1ccc(-c2ccnc3c2CC(C)(C(=O)NCCc2ccccc2)O3)cc1 (stereo unspecified) | 6 | 12 | / | 13 | / | / | /
Cn1c(=O)c2cc(NC(=O)NCc3ccc(F)cc3)ccc2n1C/C=C/c1ccccc1 | -45 | 2 | / | 60* | / | 26 | 25*
CC1=C([N+](=O)[O-])C(c2ccc(O)c(O)c2)NC(=O)N1 (stereo unspecified) | -3 | 12 | 3 | 5 | -6 | / | /
COc1ccc(-c2ccnc3cc(C(=O)O)nn23)cc1 | -37 | 14 | -2 | 36* | -25 | 0 | -6
COc1cc2c(N3CCOCC3)cc(O)c(CC(=O)Nc3ccccc3)c2cc1OC | -15 | 3 | -4 | 31* | -3 | 6 | -4
COC(=O)c1cc2c(c3c4cc(F)ccc4n(C(=O)c4ccccc4)c13)C(=O)N(C1CCCCC1)C2 | 14 | / | / | / | / | / | /
Cn1c(=O)c2cc(NC(=O)NCc3ccc(Cl)cc3Cl)ccc2n1Cc1ccc(F)cc1 | -5 | 11 | / | 89* | / | + | 165*
COC1=C(N)C(=O)c2nc(-c3nc(C(=O)O)c(C)c(-c4ccc(OC)c(OC)c4O)c3N)ccc2C1=O | / | / | 80 | / | / | / | /
COC(=O)Nc1ccc(S(=O)(=O)N2CCC(C)CC2)cc1 | -9 | 12 | -10 | 0 | 1 | / | /
COc1ccc(C(=O)N/N=C/c2cc3ccccc3[nH]c2=O)cc1 | -6 | 50* | 12 | 40* | -8 | 126* | 106*
COc1ccc2[nH]c(C(=O)NCCCn3ccnc3)cc2c1 | / | 0 | 4 | 86* | -2 | 125* | 90*
COc1ccc(-c2cc3ccccc3[nH]2)cc1 | 5 | 0 | 6 | 29* | 2 | 74* | 62*
CNC(=O)NC(=O)CSc1ccc(S(=O)(=O)N2CCOCC2)cn1 | 4 | 3 | -6 | 0 | / | / | /
NC(=O)c1cc2ccccc2oc1=NCc1ccccc1 | 13 | 7 | 1 | 3 | 8 | / | /
C#CCSc1nc(C)cc(C(=O)OCC)c1C#N | -15 | 0 | 16 | 3 | / | / | /
CN(C)c1ccc(CNC(=O)C2(C)Cc3c(-c4ccccc4)ccnc3O2)cc1 (stereo unspecified) | 1 | -7 | / | -3 | / | / | /
SMILES | CCHF vOTU inh | GDH-TPI counter-1 | Mtb betalactam | FBA Mtb inh | RecA intein inh | Mtb FBA inh conf | GDH-TPI counter-2
CC(C)n1ncc2c(C(=O)NCc3cccnc3)cc(C3CC3)nc21 | -39 | 9 | / | 54* | / | + | +
COc1ccccc1-c1sc2cc3c(cc2c1C#Cc1cncn1C)OCO3 | -1 | 10 | 97 | 48* | / | 88* | 61*
CN(c1cccnc1)c1ccc(NC(=O)CCc2c[nH]c3ccccc23)cc1Br | 3 | / | / | / | / | / | /
O=C(O)c1cnc2ccccc2n1 | -7 | 5 | 5 | 33* | 0 | 62* | 43*
COc1ccc(-c2nc3c4ccccc4ccn3c2CN2CCOCC2)cc1OC | -24 | 13 | -1 | 37* | 6 | 74* | 51*
C=CCN1C(=O)c2n[nH]c(C(C)C)c2C1c1ccc(C)cc1 (stereo unspecified) | 20 | / | / | / | / | / | /
Nc1cc(-c2nc3ncccc3o2)ccc1Cl | -15 | 23 | -10 | 38* | 2 | 87* | 71*
CCN(c1cccc(C)c1)S(=O)(=O)c1ccc2c(c1)oc(=O)n2C | 5 | 2 | -1 | 79* | 2 | 49* | 46*
CN(Cc1ccc2c(c1)CCCN2C)C(=O)[C@@H](Cc1ccccc1)NC(=O)[C@H]1O[C@@H](n2ccc(=O)[nH]c2=O)[C@H](O)[C@@H]1O | 8 | / | / | / | / | / | /
O[C@@H](Cc1ccccc1)[C@@H](/C=C/c1ccccc1)NCCc1ccccc1 | 8 | / | / | / | / | / | /
CCOC(=O)CNC(=O)c1ccc2[nH]c3ccccc3c2c1 | -14 | 8 | 9 | 60* | 0 | 4 | -4
O=[N+]([O-])c1ccc2c(c1)nc1n2CCSC1 | 15 | 14 | -1 | 35* | -1 | 6 | -6
O=[N+]([O-])c1ccc(N2N=C(c3ccco3)CC2c2ccccc2)cc1 (stereo unspecified) | 11 | 10 | 12 | -17 | -4 | / | /
COC(=O)[C@]12C[C@H](CC(=O)NCc3ccc(C)o3)C(=O)N(Cc3cccc4ccccc34)C1=C[C@H](C1CCCC1)O[C@@H]2C | 11 | / | / | / | / | / | /
COC(=O)COc1ccc2cc(-c3ccc(OC)cc3)c(=O)oc2c1 | -38 | 17 | 99 | 44* | -2 | 188* | 171*
Cc1ccc(CNC(=O)c2cc3c(=O)n4ccccc4nc3n(Cc3ccco3)c2=N)cc1 | -9 | 22 | 63 | 63* | -60 | 54* | 48*
N#Cc1nc(-c2ccco2)oc1NCCCN1CCOCC1 | -31 | 19 | -7 | 56* | -2 | + | +
O=C(O)/C(=C\c1cccc(F)c1)c1ccc(S(=O)(=O)N2CCCCC2)s1 | 0 | -2 | 4 | -7 | 5 | / | /
Cc1cc(O)ccc1-c1cccc2nccn12 | -20 | -3 | / | 49* | / | -4 | -3
O=C(CSc1nnc(-c2ccccn2)n1Cc1ccccc1)N1CCCC1 | 8 | -2 | -3 | 84* | -3 | 101* | 68*
